# Measured values taken from PubChem BioAssay.
# Active and inactive are the calls of the source. Unless noted, how the calls were made is not given here.
# How the values were obtained:
# [1] = HepG2 liver cancer cell viability effects, profiling panel, resazurin fluorescence, 24 h, PK04 Diversity Set (AID 1172); details: higher = more signal
# [2] = basal S. cerevisiae growth modulation, no modifier, primary screen, OD600, strain BY4716, 24 h, basal condition (AID 1173); details: OD600, 24 h, higher = more signal, called active from +8 up or from −8 down
# [3] = MM1S myeloma cell viability, profiling panel, resazurin fluorescence, basal, 24 h, PK04 Diversity Set (AID 1174); details: higher = more signal, called active from +8 up or from −8 down;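 further: MM1S multiple myeloma cell line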
# [4] = target: Dihydroorotate dehydrogenase (quinone), mitochondrial (Plasmodium falciparum (isolate 3D7)) (UniProt Q08210); test: PfDHODH enzyme inhibitors, primary screen, biochemical, C-terminal His tag, absorbance 600 nm (AID 1175); details: DCIP absorbance 600 nm, higher = more signal, called active from +8 up or from −8 down;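 further: recombinant parasite enzyme with a five histidine tag at its C terminus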
# Chain of Dihydroorotate dehydrogenase (quinone), mitochondrial (Plasmodium falciparum (isolate 3D7)) (Q08210 whole entry, looked up): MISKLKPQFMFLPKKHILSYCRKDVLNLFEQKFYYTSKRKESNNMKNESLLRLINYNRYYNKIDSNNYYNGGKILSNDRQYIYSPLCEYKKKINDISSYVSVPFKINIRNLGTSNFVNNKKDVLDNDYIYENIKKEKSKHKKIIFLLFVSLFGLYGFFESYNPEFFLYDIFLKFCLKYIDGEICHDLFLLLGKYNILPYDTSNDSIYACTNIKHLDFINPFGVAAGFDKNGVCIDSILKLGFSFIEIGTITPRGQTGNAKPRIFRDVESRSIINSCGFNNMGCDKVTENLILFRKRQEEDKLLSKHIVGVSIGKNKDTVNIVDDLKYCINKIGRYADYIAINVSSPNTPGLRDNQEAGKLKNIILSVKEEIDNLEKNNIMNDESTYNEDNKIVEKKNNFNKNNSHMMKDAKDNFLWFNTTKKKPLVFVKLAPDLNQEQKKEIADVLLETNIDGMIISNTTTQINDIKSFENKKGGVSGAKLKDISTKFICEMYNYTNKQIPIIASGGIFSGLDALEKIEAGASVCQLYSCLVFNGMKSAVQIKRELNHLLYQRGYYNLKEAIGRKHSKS
# [5] = P. aeruginosa biofilm formation inhibitors, primary screen, strain PAO1, LB-PBS medium, absorbance 600 nm (AID 1176); details: P. aeruginosa PAO1 growth/biofilm, A600, 12 h; higher = more signal
# [6] = S. cerevisiae RM11-1a growth modifiers, primary screen, strain RM11-1a, OD600, basal, 24 h (AID 1177); details: OD600, 24 h, higher = more signal, called active from +8 up or from −8 down;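 further: cultures grown under basal conditions with no added stressor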
# [7] = E. coli acrAB mutant growth effects, primary screen, E. coli filamentation inducers, strain DRC39, OD650, 24 h (AID 1178); details: higher = more signal, called active from +8 up or from −8 down;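 further: growth measured as culture turbidity by optical density at 650 nm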
# [8] = E. coli acrAB mutant growth effects, primary screen, E. coli filamentation inducers, strain DRC39, OD650, 48 h (AID 1179);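 further: screen aims at cell division blockers that make cells filament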; details: E. coli DRC39 delta-acrAB growth, higher = more signal, called active from +8 up or from −8 down
# [9] = RPMI8226 myeloma cell viability, profiling panel, resazurin fluorescence, basal, 24 h, PK04 Diversity Set (AID 1180); details: higher = more signal;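 further: RPMI8826 multiple myeloma cell line at 5000 cells per well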
# [10] = target: E3 ubiquitin-protein ligase XIAP (Homo sapiens) (UniProt P98170); test: XIAP binders, primary screen, biophysical, small-molecule microarray, fluorescence 635 nm (AID 1181); details: small-molecule microarray binding, higher = more signal;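 further: score merges 667 nm emission and signal to noise over triplicate slides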
# Chain of E3 ubiquitin-protein ligase XIAP (Homo sapiens) (P98170 whole entry, looked up): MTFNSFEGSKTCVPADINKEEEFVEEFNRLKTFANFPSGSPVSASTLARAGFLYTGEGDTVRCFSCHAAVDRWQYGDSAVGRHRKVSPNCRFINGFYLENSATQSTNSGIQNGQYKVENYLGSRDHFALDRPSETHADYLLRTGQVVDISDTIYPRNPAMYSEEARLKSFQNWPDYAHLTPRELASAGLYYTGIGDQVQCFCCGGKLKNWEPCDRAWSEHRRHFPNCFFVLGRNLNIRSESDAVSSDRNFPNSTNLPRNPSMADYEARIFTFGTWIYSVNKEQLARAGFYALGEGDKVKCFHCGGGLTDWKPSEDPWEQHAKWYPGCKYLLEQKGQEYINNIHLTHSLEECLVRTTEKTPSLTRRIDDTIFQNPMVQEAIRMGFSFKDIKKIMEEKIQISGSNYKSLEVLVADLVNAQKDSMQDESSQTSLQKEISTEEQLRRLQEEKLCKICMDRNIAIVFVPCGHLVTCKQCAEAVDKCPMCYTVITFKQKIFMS
# [11] = tested on: XIP peptide (Xip251-270) binding; test: small-molecule binders of XIP peptide, primary screen, biochemical, small-molecule microarray, fluorescence 635/667 nm, 0.1 µg/mL protein (AID 1182); details: fluorescent protein binding, 635 nm, higher = more signal, called active from +8 up or from −8 down
# XIP peptide (Xip251-270) = test: small-molecule binders of XIP peptide, primary screen, biochemical, small-molecule microarray, fluorescence 635/667 nm, 0.5 µg/mL protein (AID 1183); details: small-molecule microarray binding, fluorescence 635 nm; higher = more signal
# [12] = Plasmodium falciparum growth inhibition, primary screen, strain 3D7, DAPI fluorescence, 100 nL (AID 1184);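 further: parasites grown inside human red blood cells in medium with human serum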; details: P. falciparum 3D7 growth, 3 d, higher = more signal
# [13] = target: Homeobox protein Hox-A13 (Mus musculus) (UniProt Q62424); test: inhibitors of HoxA13-DNA binding, primary screen, biochemical, fluorescence polarization, labeled oligonucleotide (AID 1185); details: 15 min, higher = more signal, called active from +8 up or from −8 down
# Chain of Homeobox protein Hox-A13 (Mus musculus) (Q62424 whole entry, looked up): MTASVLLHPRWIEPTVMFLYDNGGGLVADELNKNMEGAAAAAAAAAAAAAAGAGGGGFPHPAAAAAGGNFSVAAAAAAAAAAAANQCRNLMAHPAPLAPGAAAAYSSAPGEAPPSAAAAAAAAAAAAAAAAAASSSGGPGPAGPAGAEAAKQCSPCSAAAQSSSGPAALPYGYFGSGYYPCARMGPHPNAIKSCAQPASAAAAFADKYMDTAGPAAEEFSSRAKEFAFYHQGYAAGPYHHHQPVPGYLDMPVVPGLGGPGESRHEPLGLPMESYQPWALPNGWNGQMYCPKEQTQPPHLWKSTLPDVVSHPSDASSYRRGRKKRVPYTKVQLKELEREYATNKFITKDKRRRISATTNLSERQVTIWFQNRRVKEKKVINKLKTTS
SMILES,z-score [1],z-score [2],z-score [3],composite z-score [4],z-score [5],z-score [6],z-score [7],z-score [8],z-score [9],composite z-score [10],composite z-score [11],composite z-score (XIP peptide (Xip251-270)),z-score [12],z-score [13]
CCCNC(=O)OC[C@H]1O[C@H](CCON=C2C[C@@H](O)[C@@H](O)[C@@H]3[C@@H]4C(=O)N(CC)C(=O)[C@@H]4CC[C@@H]23)C=C[C@@H]1Oc1ccc(OC)cc1,-0.57,0.0913 (inactive),-0.791 (inactive),-0.384 (inactive),0.429 (inactive),-0.32 (inactive),0.74 (inactive),0.658 (inactive),-1.02,-0.281,-0.14 (inactive),0.696,0.497,-7.64 (inactive)
COc1ccc(O[C@H]2C=C[C@@H](c3ccccc3)O[C@@H]2COC(=O)CCC(C)=NOC[C@@H](O)COCc2ccco2)cc1,0.206,-1.06 (inactive),-1.11 (inactive),-2.35 (inactive),-0.0903 (inactive),-1.48 (inactive),-0.129 (inactive),-0.902 (inactive),0.37,0.122,-0.0073 (inactive),-0.448,0.048,-5.52 (inactive)
CC(CCC(=O)OC[C@H]1O[C@H](C#Cc2ccccc2)C=C[C@@H]1Oc1ccc(C)cc1)=NOC(C)CN1CCCc2nc(C)c(C)cc21 (some centres undefined),-0.374,-0.525 (inactive),-0.541 (inactive),0.589 (inactive),0.335 (inactive),0.797 (inactive),0.879 (inactive),-0.41 (inactive),-0.0206,0.257,0.687 (inactive),0.529,-1.9,-3.93 (inactive)
COCC#Cc1ccc([C@@H]2N[C@H](C(=O)O)CC[C@H]2C)cc1,-0.041,-1.71 (inactive),0.525 (inactive),-1.53 (inactive),0.143 (inactive),-2.45 (inactive),0.966 (inactive),-0.94 (inactive),-0.293,-0.416,-0.238 (inactive),-0.52,0.383,-1.46 (inactive)
CC(CCN1CCCc2nc(C)c(C)cc21)=NOC[C@@H](C)[C@H](OCc1ccccc1)C(C)C,-0.135,-3.26 (inactive),0.0518 (inactive),-2.07 (inactive),-0.0417 (inactive),-1.86 (inactive),-0.787 (inactive),0.262 (inactive),-0.0093,0.0153,-0.563 (inactive),0.548,-0.342,-3.09 (inactive)
CO[C@@H]1C=CCC(=O)N[C@@H](C)C(=O)OC[C@@H](NS(=O)(=O)c2ccc(C)cc2)[C@H](C)C=CCC(=O)OC[C@H]1C,-0.0689,-0.872 (inactive),-0.0213 (inactive),-0.165 (inactive),-0.212 (inactive),-0.876 (inactive),0.0721 (inactive),-0.418 (inactive),0.135,0.201,-0.778 (inactive),0.247,0.251,-1.06 (inactive)
C[C@@H]1CC[C@H]2C(=O)O[C@@H](COc3ccc(C(C)(C)C)cc3)CN2[C@H]1c1ccc(Br)cc1,0.7,-0.481 (inactive),0.385 (inactive),0.444 (inactive),0.11 (inactive),-0.0191 (inactive),-0.578 (inactive),-0.423 (inactive),0.749,-0.327,-0.382 (inactive),0.619,0.907,0.503 (inactive)
CO[C@@H]1COC(=O)[C@@H]2CCCN2C(=O)[C@@H](C)COC(=O)CCC[C@H]1C,-0.668,-0.482 (inactive),-0.27 (inactive),-1.47 (inactive),-0.197 (inactive),-2.66 (inactive),-0.0549 (inactive),-0.0609 (inactive),-0.304,0.134,-0.0308 (inactive),0.143,0.193,0.694 (inactive)
COc1ccc(COC(=O)NN=C2C[C@@H](O)[C@@H](O)[C@@H]3[C@@H]4C(=O)N(C[C@@H]5CCCO5)C(=O)[C@@H]4CC[C@H]23)cc1,-0.161,1.29 (inactive),0.0829 (inactive),-0.395 (inactive),-0.0485 (inactive),0.293 (inactive),0.16 (inactive),0.0875 (inactive),-0.631,0.0679,-0.0696 (inactive),-0.239,-0.534,0.459 (inactive)
COC(=O)CC=C[C@@H](C)[C@@H](C=NOC[C@@H](C)[C@H](OCc1ccccc1)C(C)C)NS(=O)(=O)c1ccc(C)cc1,-1,-0.0668 (inactive),-0.562 (inactive),1.07 (inactive),-0.291 (inactive),0.391 (inactive),-0.247 (inactive),-1.18 (inactive),0.0833,-0.0844,0.265 (inactive),-0.0132,-0.192,-4.05 (inactive)
O=C(NCCC[N+]1=CC=NC1c1ccccc1)N1CCCc2nc(-c3ccc(Br)cc3)ccc21 (centres undefined),0.0392,-2.72 (inactive),-1.04 (inactive),1.01 (inactive),0.508 (inactive),1.6 (inactive),1.11 (inactive),-0.493 (inactive),-0.29,-0.105,0.638 (inactive),0.0388,-0.449,-7.21 (inactive)
C#CCCCON=C1C[C@@H](O)[C@@H](O)[C@@H]2[C@@H]3C(=O)N(C[C@@H]4CCCO4)C(=O)[C@@H]3CC[C@@H]12,0.475,0.43 (inactive),0.0893 (inactive),-0.85 (inactive),0.14 (inactive),-0.399 (inactive),0.534 (inactive),0.802 (inactive),0.199,-0.0303,0.141 (inactive),0.384,1.38,0.866 (inactive)
CCOC(=O)[C@H](Cc1ccccc1)NC(=O)CCC1CC(OC(=O)NCc2cccc3ccccc23)CC2(CCCC(COC(=O)NCC3CCCCC3)O2)O1 (some centres undefined),1.21,-0.424 (inactive),1.43 (inactive),-0.105 (inactive),0.143 (inactive),-0.104 (inactive),-0.475 (inactive),0.481 (inactive),0.0833,0.0424,1.98 (inactive),0.357,-1.69,-3.1 (inactive)
O=C1C=C[C@@H](O)[C@@H]2[C@@H]3C(=O)N(Cc4ccc5c(c4)OCO5)C(=O)[C@@H]3CC[C@@H]12,-0.557,0.516 (inactive),0.966 (inactive),0.0627 (inactive),0.0122 (inactive),-0.129 (inactive),0.207 (inactive),-0.173 (inactive),0.422,-0.0233,-0.297 (inactive),0.228,-0.786,-0.416 (inactive)
CCOC(=O)[C@H](Cc1ccccc1)NC(=O)CCC1CC(OC(=O)NCc2ccc3c(c2)OCO3)CC2(CCCC(COC(=O)NCCOC)O2)O1 (some centres undefined),0.0491,-0.914 (inactive),0.808 (inactive),-2.56 (inactive),-0.871 (inactive),0.0059 (inactive),-0.477 (inactive),0.525 (inactive),-0.0023,0.0374,0.247 (inactive),0.515,-2.09,-3.78 (inactive)
CC(C)CON=C1C[C@@H](O)[C@@H](O)[C@@H]2[C@@H]3C(=O)N(Cc4ccccc4)C(=O)[C@@H]3CC[C@H]12,0.0344,-1.11 (inactive),1.15 (inactive),-0.451 (inactive),0.92 (inactive),-1.17 (inactive),0.68 (inactive),-1.08 (inactive),0.851,-0.0436,-0.0404 (inactive),0.106,-1.65,-2.34 (inactive)
COC(=O)[C@H](C)NC(=O)CCC1CC(OC(=O)NCc2cccc3ccccc23)CC2(CCCC(COC(=O)NCc3cccc(C(F)(F)F)c3)O2)O1 (some centres undefined),-0.599,-0.458 (inactive),0.47 (inactive),-1.5 (inactive),0.593 (inactive),-0.968 (inactive),-0.289 (inactive),-0.456 (inactive),0.297,0.14,-0.179 (inactive),0.128,-1.74,-4.97 (inactive)
CCOC(=O)[C@H](Cc1ccccc1)NC(=O)CCC1CC(OC(=O)NCc2cccc3ccccc23)CC2(CCCC(COC(=O)NCCOc3ccccc3)O2)O1 (some centres undefined),-0.208,-1.13 (inactive),1.41 (inactive),-0.533 (inactive),-0.0448 (inactive),-1.17 (inactive),0.19 (inactive),-1.67 (inactive),1.02,-0.102,-0.0988 (inactive),0.512,-1.86,-2.04 (inactive)
CCOC(=O)[C@H](CC(C)C)NC(=O)CCC1CC(OC(=O)NCCc2ccc(F)cc2)CC2(CCCC(COC(=O)NCCOC)O2)O1 (some centres undefined),0.0369,1.02 (inactive),0.581 (inactive),0.753 (inactive),0.283 (inactive),0.963 (inactive),0.0415 (inactive),-0.489 (inactive),0.464,-0.18,0.0029 (inactive),0.39,-1.9,-6.12 (inactive)
Cc1ccc2[nH]c3nc(CCCn4ccnc4-c4ccccc4)nnc3c2c1,-0.256,-0.104 (inactive),-1.15 (inactive),0.411 (inactive),0.0737 (inactive),-0.212 (inactive),0.164 (inactive),0.183 (inactive),-0.976,-0.119,-0.0582 (inactive),0.623,-1.09,-0.867 (inactive)
CC(CCN1CCCCc2nc(C)c(C)cc21)=NO[C@@H](C)c1cc(-c2c(C)cc(C)cc2C)no1,1.18,-6.11 (inactive),0.862 (inactive),-0.525 (inactive),-0.467 (inactive),-0.62 (inactive),0.777 (inactive),0.935 (inactive),1.51,0.626,0.107 (inactive),0.0399,-0.143,-2.25 (inactive)
